The values that follow come from PubChem BioAssay (NCI).

The panel holds about 83,000 compounds, 20% with a hit somewhere; the sample as a whole holds those more often.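 Plates (96-well) were seeded with cells, treated with compound at one concentration, and incubated for 48 hours before percent growth was determined.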 Values without a mark were called inactive. The source made the active and inactive calls. The calls were made as follows: active = growth percent below 10; inactive = the rest.

Test systems include DU-145 prostate; MALME-3M melanoma; MDA-MB-231 breast; RXF 393 renal; SF-268 CNS; SF-295 CNS; SF-539 CNS; UACC-257 melanoma; M14 melanoma; K-562 leukemia.
Holding throughout (assay): NCI-60 one-dose screen, 48 h (100 = growth as untreated, 0 = no growth, -100 = all killed)
Common to all, as to details: 10 µM unless noted

For `Clc1ccc2nc3nc4ccc[nH]c4cc3c2c1`, the growth in the experiment on DU-145 prostate is 100%; in the experiment with MALME-3M melanoma it was 87.2%; with MDA-MB-231 breast it was 99.6%; in the experiment with RXF 393 renal it was 116%; in the experiment on SF-268 CNS, 97.9%; in the experiment on SF-295 CNS it was 101%. Moreover, the growth in the experiment with SF-539 CNS is 83.7%; in the experiment on UACC-257 melanoma it was 85.8%; with M14 melanoma, 106%.

Turning to `Cc1cc(N2CCN(c3ccnc4cc(Cl)ccc34)CC2)nc(NC2CCCCC2)n1`, the growth is 51.5% in the experiment with DU-145 prostate; 5.36% (active) with K-562 leukemia; -3.08% (active) in the experiment on MDA-MB-231 breast; 48.8% with RXF 393 renal; 47.4% with SF-268 CNS; 18.9% in the experiment on SF-295 CNS. The values for the growth with SF-539 CNS and in the experiment with UACC-257 melanoma were 43% and -0.92% (active), respectively.

In the case of `CC(C)c1c(C(=O)c2ccccc2)c(-c2ccccc2)c(-c2ccc(F)cc2)n1CC[C@@H](O)C[C@@H](O)CC(=O)O`, the growth with DU-145 prostate was 105%; in the experiment on K-562 leukemia, 71.3%; in the experiment with MALME-3M melanoma, 85.2%; in the experiment with RXF 393 renal, 36.6%; with SF-268 CNS, 34.7%; in the experiment with SF-295 CNS, 30.7%. Moreover, the growth with SF-539 CNS is 80%; with UACC-257 melanoma it was 83.8%; in the experiment on M14 melanoma it was 63.8%.

Turning to `NC(=NC1C2CC3CC(C2)CC1C3)Nc1ccc(I)cc1` (stereo not drawn), the growth with DU-145 prostate is 20.4%; in the experiment with MALME-3M melanoma, -17% (active); in the experiment with MDA-MB-231 breast, 41.8%; with RXF 393 renal it was 85.8%; in the experiment with SF-268 CNS, 40.7%; in the experiment on SF-295 CNS, 10.7%. The growth in the experiment on SF-539 CNS is 32%; with UACC-257 melanoma it was 0.379% (active).

Take `COc1cc2c(cc1OC)C(Sc1ccc(SC)cc1)c1c(nc(N)c(C#N)c1N)O2` (stereo not drawn): the growth is -75.8% (active) in the experiment with DU-145 prostate; -67% (active) with MALME-3M melanoma; -67.4% (active) with MDA-MB-231 breast; -75.9% (active) in the experiment with RXF 393 renal; -36.6% (active) in the experiment on SF-268 CNS; -56.3% (active) with SF-295 CNS. The figures for the growth in the experiment on SF-539 CNS, in the experiment with UACC-257 melanoma and in the experiment with M14 melanoma were -95.3% (active), -51.2% (active) and -80.6% (active), respectively.

As to `OCCN1CCN(c2nc(Nc3ccc(-c4nc5ccccc5[nH]4)cc3)c3cn[nH]c3n2)CC1`, the growth in the experiment with DU-145 prostate was -87.1% (active); with MALME-3M melanoma it was -74.2% (active); with MDA-MB-231 breast, -77% (active); with RXF 393 renal it was -93.6% (active); in the experiment on SF-268 CNS, -80.9% (active); in the experiment with SF-295 CNS, -96% (active). Also, the growth is -85.4% (active) with SF-539 CNS and -89% (active) in the experiment on UACC-257 melanoma.

With `O=C(Cn1cccc(Nc2ccccc2)c1=O)Nc1ccccc1`, the growth with DU-145 prostate is 111%; in the experiment on K-562 leukemia, 108%; in the experiment with MDA-MB-231 breast, 108%; with RXF 393 renal it was 100%; in the experiment with SF-268 CNS, 107%; in the experiment on SF-295 CNS, 106%. Moreover, the growth with SF-539 CNS was 97.1%; in the experiment on UACC-257 melanoma it was 99.6%; in the experiment on M14 melanoma, 102%.

Regarding `O=c1ccccc(-c2ccc(-c3ccco3)cc2)c1O`, the growth in the experiment on DU-145 prostate is 19.7%; with MALME-3M melanoma, 15.1%; in the experiment on MDA-MB-231 breast, 40.2%; in the experiment with RXF 393 renal it was 43.9%; with SF-268 CNS, 11%; in the experiment with SF-295 CNS it was 20.5%. Besides, the growth in the experiment on SF-539 CNS was -2.44% (active); in the experiment with UACC-257 melanoma, 0.169% (active).

For the compound `COc1cc(Nc2cc(C)nc(N3CCN(c4ccnc5cc(Cl)ccc45)CC3)n2)cc(OC)c1`, the growth with DU-145 prostate is 2.17% (active); in the experiment with K-562 leukemia, 8.3% (active); in the experiment on MDA-MB-231 breast, -35.1% (active); with RXF 393 renal, 4.88% (active); with SF-268 CNS it was 15.1%; in the experiment on SF-295 CNS it was 0.307% (active). For the same compound, the growth is -16.9% (active) with SF-539 CNS, 49.2% with UACC-257 melanoma and 4.43% (active) in the experiment with M14 melanoma.

Take `COc1cc(/C=C/C(=O)Nc2cccnc2Nc2ccc(F)cc2)cc(OC)c1OC`: the growth is 110% in the experiment on DU-145 prostate; 110% in the experiment with MALME-3M melanoma; 93.5% with MDA-MB-231 breast; 108% with RXF 393 renal; 102% in the experiment with SF-268 CNS; 94.2% with SF-295 CNS. In addition, the growth in the experiment on SF-539 CNS was 95.2%; in the experiment on UACC-257 melanoma it was 62.9%; in the experiment with M14 melanoma it was 103%.

Turning to `CC(=O)c1cc2c(N)c(C(=O)Nc3cccc(F)c3C)sc2nc1C`, the growth with DU-145 prostate was 99.1%; in the experiment on MALME-3M melanoma, 94%; in the experiment on MDA-MB-231 breast, 82.1%; in the experiment on RXF 393 renal, 96.6%; with SF-268 CNS it was 94.3%; in the experiment on SF-295 CNS it was 82.4%. In addition, the growth with SF-539 CNS was 93.5%; with UACC-257 melanoma it was 74.5%; in the experiment with M14 melanoma, 65.2%.

As for `CS(=O)(=O)c1ccc(-n2nc(-c3ccc(Br)cc3)c3ccccc3c2=O)cc1`, the growth is 99.2% in the experiment on DU-145 prostate; 90.9% in the experiment with K-562 leukemia; 90.1% in the experiment on MDA-MB-231 breast; 97.1% with RXF 393 renal; 95% in the experiment on SF-268 CNS; 94% with SF-295 CNS. The growth in the experiment on SF-539 CNS was 96.2%; in the experiment on UACC-257 melanoma, 97.3%; in the experiment with M14 melanoma, 107%.

Take `Cc1cc(N2CCCC2)nc(NC2CCCC(Nc3ccnc4cc(Cl)ccc34)C2)n1` (stereo not drawn): the growth in the experiment on DU-145 prostate is -21.8% (active); with MALME-3M melanoma, -80.4% (active); in the experiment on MDA-MB-231 breast, -77% (active); in the experiment with RXF 393 renal, -84.5% (active); with SF-268 CNS it was -36.7% (active); in the experiment on SF-295 CNS, -80.8% (active). For the same compound, the growth was -92.5% (active) with SF-539 CNS and -84.3% (active) with UACC-257 melanoma.

As to `CCCCC/C(C=C(C#N)C#N)=C/c1ccccc1`, the growth in the experiment on DU-145 prostate is 71.3%; in the experiment on K-562 leukemia it was 42.2%; with MALME-3M melanoma, 95.4%; in the experiment on MDA-MB-231 breast, 77.7%; with SF-268 CNS, 81.7%; in the experiment with SF-295 CNS, 84.4%. Besides, the growth with SF-539 CNS was 92.3%; in the experiment with UACC-257 melanoma, 54%; in the experiment on M14 melanoma it was 73%.

In the case of `CC[C@@H]1O[C@H](O[C@@H](c2cnc[nH]2)[C@H](NC(=O)c2nc([C@H](CC(N)=O)NC[C@@H](N)C(N)=O)nc(N)c2C)C(=O)N[C@H](C)[C@H](O)[C@H](C)C(=O)N[C@@H](C(=O)NCCc2nc(-c3nc(C(=O)NCCCCN=C(N)N)cs3)cs2)[C@@H](C)O)[C@H](O[C@@H]2O[C@H](CO)[C@H](O)[C@H](OC(N)=O)[C@@H]2O)[C@H](C)[C@@H]1C`, the growth in the experiment with DU-145 prostate is 49.4%; in the experiment on K-562 leukemia it was 82%; in the experiment on MALME-3M melanoma it was 45%; with MDA-MB-231 breast, 88.7%; in the experiment on SF-268 CNS, 23.1%; in the experiment with UACC-257 melanoma, 70.9%. Also, in the experiment with M14 melanoma, the growth is 39.2%.
